Assay [1] can be described thus: UKN5_HCS_SBAD2_neurite_outgrowth: University of Konstanz (UKN) Leist Lab Neurite Outgrowth Assay in human iPSC-derived immature Dorsal Root Ganglia Neurons (UKN5) (AID 2284070). As to conditions: actives raise or lower the signal. In outline: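 SBAD2 iPSC-derived immature peripheral neurons on Matrigel, 100.000 cells/cm2, medium with CHIR99021 (1.5 uM), SU5402 (5 uM), DAPT (5 uM); compound added 1 h post-seeding for 24 h. Calcein-AM neurite area by high-content imaging; Hoechst H-33342 viability; bidirectional fit vs DMSO.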

A short description of assay [2]: CCTE_Shafer_MEA_dev_AB: CCTE's Alamar Blue Assay for Cytotoxicity in the Neural Network Formation Assay, Shafer Lab (AID 2284083; active = hit-call score of the fitted dose curve at least 0.9, where 1 is the maximum;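 note: resazurin reduction fluorescence as viability of cultured neurons; twelve days of exposure from plating with re-dosing on DIV 5 and 9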). In outline: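 Resazurin fluorescence, relative to DMSO, gauges viability after twelve days of exposure that began at plating of rat cortical neurons (1.5 x 10^5 cells/well, 48-well MEA); treatment renewed with full medium exchange on DIV 5 and 9.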
(In general: The colour change of resazurin is a common sign of viable cells or microbes.)

A short description of assay [3]: CCTE_Shafer_MEA_dev_mutual_information_norm: CCTE's Neural Network Formation Assay for Mutual Information Normalization, Shafer Lab (AID 2284091). In outline:
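Rat cortical cultures, 48-well MEA, continuous exposure DIV 0–12 with full media/compound change DIV 5 and 9. Readout: inter-electrode mutual information, AxIS adaptive spike detection; AUC across DIV 5/7/9/12 recordings; DMSO baseline, negative fitting direction.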

Assay [4] is described as follows: CCTE_Shafer_MEA_dev_correlation_coefficient_mean: CCTE's Neural Network Formation Assay for Mean Correlation Coefficient, Shafer Lab (AID 2284093).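 Note: well mean pairwise spike train correlation integrated as AUC over recording days 5 to 12; potency fitted for loss of correlation relative to DMSO vehicle wells.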 The method in brief:
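Primary rat cortical neurons on PEI-coated 48-well MEA plates (16 electrodes/well) were exposed from plating day 0 through DIV12, with compound renewed at DIV5 and 9. Pairwise spike correlations were averaged per well; trapezoidal AUC across DIV5, 7, 9, 12.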

The nature of assay [5]: UKN2_HCS_IMR90_neural_migration: University of Konstanz (UKN) Leist Lab Neural Crest Cell Migration Assay in human induced IMR90 Pluripotent Stem Cells (UKN2) (AID 2284204). As to conditions: actives raise or lower the signal. The method in brief:
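iPSC-derived IMR90 neural crest cells on PLO/laminin/fibronectin were seeded around silicone stoppers; after stopper removal, migration in N2-S medium with EGF and FGF ran 24 h before 24 h chemical exposure. Calcein-AM/Hoechst high-content imaging; bidirectional fit versus DMSO.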

Assay [6] in a line: IUF_NPC1b_proliferation_BrdU_72hr: Leibniz Research Institute for Environmental Medicine (IUF) 72-hour Neural Progenitor Cell Bromodeoxyuridine (BrdU) Proliferation Assay (NPC1b) (AID 2284207). The method in brief:
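hNPC spheres (primary, GW 16-19 fetal cortex), single sphere/well, EGF+FGF medium; 72 h compound, no renewal; BrdU pulse last 16 h; luminescent ELISA; activity vs DMSO baseline; growth-factor withdrawal as positive control.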

The nature of assay [7]: IUF_NPC1a_proliferation_area_72hr: Leibniz Research Institute for Environmental Medicine (IUF) 72-hour Neural Progenitor Cell Proliferation Area Assay (NPC1a) (AID 2284208). In outline: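 Measured in 3D suspension: each well held one primary hNPC sphere grown with EGF and FGF at pH 7.2-7.6. Compound stayed on for 72 h, then area was imaged; spheres lacking growth factors defined reduced proliferation.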

The nature of assay [8]: UKN4_HCS_LUHMES_cell_viability: Viability Assessment in the University of Konstanz (UKN) Leist Lab Neurite Outgrowth Assay in human LUHMES cells (UKN4) (AID 2284232). In outline:
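LUHMES precursors differentiated 2 days, replated at 30000 cells/well without cAMP/GDNF, then compound-treated 24 h. Viability from Hoechst H-33342 and calcein-AM live staining (30 min) by high-content fluorescence imaging; bidirectional fit versus DMSO.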

The nature of assay [9]: UKN2_HCS_IMR90_cell_viability: Viability Assessment in the University of Konstanz (UKN) Leist Lab Neural Crest Cell Migration Assay in human induced IMR90 Pluripotent Stem Cells (UKN2) (AID 2284233).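 Note: viability of neural crest cells differentiated from IMR90 iPSC measured by calcein-AM fluorescence imaging; cells exposed to compound for 24 h after a 24 h migration phase.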 The method in brief: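 iPSC-derived (IMR90) neural crest cells seeded around silicone stoppers on PLO/laminin/fibronectin; after 24 h migration in N2-S with EGF/FGF, chemical added for 24 h. Calcein-AM/Hoechst stained 30 min, high-content imaged; bidirectional fit versus DMSO.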

A short description of assay [10]: IUF_NPC2c_oligodendrocyte_migration_120hr: Leibniz Research Institute for Environmental Medicine (IUF) 120-hour Neural Progenitor Cell Migration Assay for Oligodendrocyte Migration (NPC2c) (AID 2284297).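 Note: O4-positive oligodendrocyte migration distance divided by radial glia migration distance.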 In outline:
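Using fetal brain neural progenitor spheres differentiating in N2 medium at 37C, compounds were present for 120 h. Oligodendrocyte migration distance, normalized to radial glia migration, was measured from imaged O4 staining.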

A short description of assay [11]: IUF_NPC2a_radial_glia_migration_120hr: Leibniz Research Institute for Environmental Medicine (IUF) 120-hour Neural Progenitor Cell Migration Assay for Radial Glia Migration (NPC2a) (AID 2284298). In outline:
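Exposure of 0.3 mm primary hNPC spheres runs day 0 to 120 h with a half-volume medium change at day 3. Fixed cells get Hoechst staining; high-content analysis of nuclear positions yields radial glia migration distance per well, compared against DMSO controls.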

The nature of assay [12]: IUF_NPC2a_radial_glia_migration_72hr: Leibniz Research Institute for Environmental Medicine (IUF) 72-hour Neural Progenitor Cell Migration Assay for Radial Glia Migration (NPC2a) (AID 2284299). In outline:
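Human fetal neural progenitor spheres (0.3 mm) plated on poly-D-lysine/laminin in N2 differentiation medium and exposed from day 0 at 7 concentrations; radial glia migration distance from sphere edge measured at 72 h on brightfield images, mean of four directions, vs DMSO.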

Assay [13] in a line: IUF_NPC2b_neuronal_migration_120hr: Leibniz Research Institute for Environmental Medicine (IUF) 120-hour Neural Progenitor Cell Migration Assay for Neuron Migration (NPC2b) (AID 2284300). In outline:
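Fetal human NPC spheres migrate on PDL/laminin during 120 h compound treatment; neuronal migration distance, glia-normalized, scored versus DMSO control.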

A short description of assay [14]: IUF_NPC3_neuronal_differentiation_120hr: Leibniz Research Institute for Environmental Medicine (IUF) 120-hour Neuronal Differentiation Assay (NPC3) (AID 2284301). The method in brief: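 Primary human fetal neural progenitor spheres (GW 16-19, 0.3 mm) plated on poly-D-lysine/laminin in N2 medium, exposed from day 0 for 120 h with half-medium refresh at day 3. TUBB3+ cells as percent of Hoechst nuclei in migration area; DMSO baseline.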

Assay [15] can be described thus: IUF_NPC4_neurite_length_120hr: Leibniz Research Institute for Environmental Medicine (IUF) 120-hour Neuronal Morphology Assay for Neurite Length (NPC4) (AID 2284302). The method in brief: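 Human fetal cortex (GW 16-19) neural progenitor spheres, 0.3 mm, were plated on poly-D-lysine/laminin in N2 differentiation medium and exposed from day 0 for 120 h, half-feeding at day 3. Mean TUBB3+ neurite length (µm) came from skeletonized images, relative to DMSO.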

Assay [16] is described as follows: IUF_NPC5_oligodendrocyte_differentiation_120hr: Leibniz Research Institute for Environmental Medicine (IUF) 120-hour Oligodendrocyte Differentiation Assay (NPC5) (AID 2284304; active = hit-call score of the fitted dose curve at least 0.9, where 1 is the maximum;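 note: primary human fetal neural progenitor spheres plated to migrate and differentiate; share of O4-positive cells among Hoechst nuclei found by CNN image analysis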). The method in brief: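 After plating on poly-D-lysine/laminin, fetal-derived hNPC spheres differentiated for 120 h at 37C in compound-containing N2 medium, refreshed by half on day 3. O4 immunostaining over Hoechst nuclei in the migration zone gave oligodendrocyte percentage relative to DMSO.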

The nature of assay [17]: IUF_NPC4_neurite_area_120hr: Leibniz Research Institute for Environmental Medicine (IUF) 120-hour Neuronal Morphology Assay for Neurite Area (NPC4) (AID 2284305; active = hit-call score of the fitted dose curve at least 0.9, where 1 is the maximum). The method in brief:
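Human fetal cortex-derived neural progenitor spheres (0.3 mm, GW 16-19) plated on poly-D-lysine/laminin in N2 differentiation medium and exposed from day 0 for 120 h across 7 concentrations plus solvent control. Neurite area is mean pixel area per TUBB3-positive neuron via skeletonization, analysed relative to DMSO.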

Assay [18] can be described thus: IUF_NPC2-5_cytotoxicity_72hr: Cytotoxicity Assessment at 72 hours in the Leibniz Research Institute for Environmental Medicine (IUF) Neural Progenitor Cell Migration and Differentiation Assay for Cytotoxicity (NPC2-5) (AID 2284306; active = hit-call score of the fitted dose curve at least 0.9, where 1 is the maximum;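 note: LDH release into supernatant measured by resorufin fluorescence marking membrane damage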). The method in brief:
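Human fetal (GW 16-19) neural progenitor spheres, 0.3 mm, plated on poly-D-lysine/laminin in N2 differentiation medium and exposed from day 0 to 7 concentrations plus solvent control (DMSO ≤0.1%). LDH-dependent resazurin-to-resorufin fluorescence in supernatant at 72 h.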

The nature of assay [19]: IUF_NPC2-5_cytotoxicity_120hr: Cytotoxicity Assessment at 120 hours in the Leibniz Research Institute for Environmental Medicine (IUF) Neural Progenitor Cell Migration and Differentiation Assay (NPC2-5) (AID 2284307; active = hit-call score of the fitted dose curve at least 0.9, where 1 is the maximum). In outline:
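Membrane-integrity loss is quantified by LDH in supernatant after five days of exposure of migrating, differentiating human fetal NPC spheres; seven serially diluted concentrations are tested with DMSO kept at or below 0.1%.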

Assay [20] in a line: IUF_NPC2-5_cell_number_120hr: Cell Number Assessment at 120 hours in the Leibniz Research Institute for Environmental Medicine (IUF) Neural Progenitor Cell Migration and Differentiation Assay (NPC2-5) (AID 2284308).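 Note: count of Hoechst-stained nuclei in migration zone around plated human neural progenitor spheres.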 The method in brief:
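Seven-point serial dilutions plus solvent control were applied to plated 0.3 mm hNPC spheres at differentiation start, with medium half-replaced at day 3. Nuclei positive for Hoechst in the migration zone were enumerated at 120 h.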

The nature of assay [21]: IUF_NPC2-5_viability_120hr: Viability Assessment at 120 hours in the Leibniz Research Institute for Environmental Medicine (IUF) Neural Progenitor Cell Migration and Differentiation Assay (NPC2-5) (AID 2284312). In outline: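 Human fetal (GW 16-19) neural progenitor spheres of 0.3 mm were plated on poly-D-lysine/laminin in N2 differentiation medium and exposed from day 0 for 120 h, with half-medium refresh at day 3. Viability was read as alamar blue resazurin-to-resorufin fluorescence against DMSO.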

Assay [22] is described as follows: IUF_NPC1_cytotoxicity_72hr: Cytotoxicity Assessment at 72 hours in the Leibniz Research Institute for Environmental Medicine (IUF) Neural Progenitor Cell Proliferation Assay (NPC1) (AID 2284332; active = hit-call score of the fitted dose curve at least 0.9, where 1 is the maximum;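 note: rising LDH signal means more cytotoxicity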). The method in brief:
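Human fetal neural progenitor spheres (0.3 mm) in EGF/FGF proliferation medium, 37C, exposed 72 h without renewal. LDH release in supernatant read by resorufin fluorescence; gain of signal scored relative to dynamic range.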

SMILES strings stand for the structures. Records with an inconclusive call do not appear. Activity calls are given as the source filed them. Rule for the calls, unless noted: active = hit-call score of the fitted dose curve at least 0.9, where 1 is the maximum; inactive = score below 0.9.

In general, AC50 refers to the concentration giving half of the maximal activity seen. As to `Brc1ccc(Oc2cc(Br)c(Br)cc2Br)c(Br)c1`, the call in assay [1], in [3], in assay [5], in assay [6], in assay [7] and in [8] was inactive. Further, the result in [9], in assay [10], in assay [11], in assay [12], in [13] and in assay [14] was inactive. Besides, the outcome in assay [15], in assay [16], in assay [17], in assay [18], in assay [19] and in assay [20] was inactive. The compound was classed as inactive in [21] and in [22]. In addition, the results for the half-maximal activity concentration (AC50) in [2] and in [4] were 13.6 µM (active) and 10 µM (active), respectively.
